Screening data deposited in PubChem BioAssay by Pan Lab, Icahn School of Medicine at Mount Sinai.
ROC1-CUL1 inh – inhibitors of human ROC1-CUL1 ubiquitin ligase activity | P62877+Q13616 | in vitro K48 di-Ub FRET, acceptor:donor ratio, 45 min | inhibition, % at 10 µM | hit rate 0.6% among 140,000 | AID 1347404; in the data active = inhibition above about 25%
Active calls of the source: *. This excerpt belongs to a sample that is enriched for hits.

SMILES | ROC1-CUL1 inh
CCOc1cc(C2C(C(=O)c3cc4ccccc4o3)C(=O)C(=O)N2c2nnc(SCc3ccccc3)s2)ccc1O (stereo unspecified) | 65*
Cc1noc(C)c1C(=O)Nc1sc2c(c1C(N)=O)CCCCCC2 | 8
CC1=NC(=O)NC(c2ccc(N(C)C)cc2)C1C(=O)Nc1ccc(F)cc1 (stereo unspecified) | 8
O=C1C(=O)N(c2nnc(SCc3ccccc3)s2)C(c2cccs2)C1C(=O)c1cc2ccccc2o1 (stereo unspecified) | 2
O=C(NC1CCCC1)C1C=Nc2ccc(S(=O)(=O)Nc3cccc(C(F)(F)F)c3)cc2C1=O (stereo unspecified) | -5
O=C(CSc1n[nH]c(-c2ccc(Br)cc2)n1)c1ccc([N+](=O)[O-])cc1 | 0
COc1ccccc1C1(CC(=O)N2CCCC(c3ccccc3)CC2)CC(=O)N(C2CCCC2)C1=O (stereo unspecified) | 4
O=C1c2cc(Cl)ccc2OCC1Br (stereo unspecified) | -6
CN(C)S(=O)(=O)Nc1ccc(N2CCC(NCc3ccc(OC(F)(F)F)cc3)CC2)cc1 | -5
COc1ccc(C2C3=C(N=c4s/c(=C/c5ccc(O)c([N+](=O)[O-])c5)c(=O)n42)c2ccccc2CC3)cc1 (stereo unspecified) | 44*
CCCNC(=O)Cc1c2c(n(Cc3ccccc3F)c1C)CCCC2=O | -1
Cn1c(=O)n(C)c2cc(/C=C3\SC(=Nc4ccccc4)N(c4ccccc4)C3=O)ccc21 | 11
CN=C1CC=CC=C(C(=O)/C=C/c2ccc3c(c2)OCO3)C1=O | 93*
O=C1NN(c2cccc(F)c2)C(=O)/C1=C\c1ccccc1 | -2
CCOc1ccc(/C=C2/C(=O)NN(c3ccc(Cl)cc3)C2=O)cc1OC | -7
Nc1ccc(/C=C/c2ccc(Nc3nc(Nc4ccccc4)nc(N4CCOCC4)n3)cc2S(=O)(=O)O)c(S(=O)(=O)O)c1 | 37*
Cc1nc(N2CCC(C(=O)N3CCNC(=O)C3c3cccc(F)c3)CC2)nc2ccc(C(C)C)cc12 (stereo unspecified) | 4
Clc1ccc2c(NCCN3CCN(CCCCCCCN4CCN(CCNc5ccnc6cc(Cl)ccc56)CC4)CC3)ccnc2c1 | 27*
CCOC(=O)c1nn(-c2ccccc2C(=O)O)c(=O)c2c(N)sc(Br)c12 | 33*
O=C1NN(c2ccccc2)C(=O)/C1=C/c1cccc(OCc2ccc(Cl)c(Cl)c2)c1 | 7
O=C(CN(Cc1ccc(Cl)c(Cl)c1)S(=O)(=O)c1ccccc1)NCc1ccccn1 | -8
S=C(Nc1ccc(Cl)cc1)c1sc(N2CCOCC2)nc1N1CCOCC1 | 1
Nc1nnc(SC(Sc2nnc(N)s2)C(=O)c2ccccc2)s1 | 7
Clc1ccc2nc(CCc3ccccc3)nc(N3CCC4(CC3)OCCO4)c2c1 | -4
O=C(c1ccc(Cl)s1)N1CCN(Cc2ccc(F)cc2)CC1 | 9
SMILES | ROC1-CUL1 inh
N#CC1C(=N)Oc2n[nH]c(-c3ccc4ccccc4c3)c2C1CCc1ccccc1 (stereo unspecified) | -1
CCN(CC)c1ccc(/C=C2/C(=O)NN(c3cccc(Br)c3)C2=O)cc1 | 0
Cc1cc(C(=O)N2CCN(C3CCCCC3)CC2)cs1 | 10
COC(=O)c1csc([N+](=O)[O-])c1SCc1ccccc1 | 7
Cc1cc(NC(=O)C2CC(=O)N(c3ccc(C)c(Cl)c3)C2)no1 (stereo unspecified) | 0
CCN1C(=O)/C(=C\c2ccc(OC)c(CN3CCSCC3)c2)SC1=S | 0
COc1ccc(C2C3=C(N=c4s/c(=C/c5ccc(C(=O)O)cc5)c(=O)n42)c2ccccc2CC3)cc1 (stereo unspecified) | 76*
Cn1cnc2c1c(=O)n(Cc1ccccc1Cl)c(=O)n2C | -1
CCN1C(=O)S/C(=C/c2ccc(-c3cccc(C(=O)O)c3C)o2)C1=O | 10
O=C1CC(c2ccccc2)CC2=Nc3ccccc3NC(c3cccc4ccccc34)C12 (stereo unspecified) | 3
CC1=C(C(=O)N2CCCCC2)C(c2cccc(F)c2)n2ncnc2N1 (stereo unspecified) | 11
N#CC1=CC2CCCCCCC2=NC1=S (stereo unspecified) | 0
C#CCN(Cc1c(C(=O)N2CCCC2)nc2ccccn12)C1CCCCC1 | -4
O=C(O)c1sccc1-c1ccsc1C(=O)O | -1
CC(=O)OC1CC[C@](C)(C2CC[C@]3(C)C(C(C)CCCC(C)C)CCC3C2C(=O)O)C(=O)C1 (stereo partly specified) | -1
CCOc1cc(/C=C2\SC(=S)N(c3ccc(OC)cc3)C2=O)ccc1OCC(=O)O | 57*
CCOc1cc(/C=C2\SC(=S)N(c3ccccc3)C2=O)ccc1OCc1ccc(Cl)cc1Cl | -8
CC(NC(=O)c1ccccc1OCC(=O)N1CCc2ccccc21)c1ccccc1 (stereo unspecified) | -5
CCN(CC1CCN(C2CCN(C)CC2)CC1)C(=O)c1ccc(C=O)cc1 | 2
COc1cc(CN2CCSCC2)ccc1OCC(O)CN(C)C(C)C (stereo unspecified) | -8
NC(=O)CN1CCC(C(=O)N2CCC3(CCCN(CC4CCCCC4)C3)C2)CC1 (stereo unspecified) | 5
Cc1cc(/C=C2\C(=O)NC(=O)N(c3ccc(Cl)c(Cl)c3)C2=O)c(C)n1-c1cccnc1 | 40*
CC1=NN(c2nc(-c3ccc(Br)cc3)cs2)C(=O)C1N=Nc1cccc(O)c1 (stereo unspecified) | -1
COC(=O)C(O)(C1C(=O)N(c2ccccc2)N=C1C)C(F)(F)F (stereo unspecified) | 75*
CCOC(=O)c1c(-c2ccc(Cl)cc2)csc1NC(=O)c1ccc(F)cc1 | -9
SMILES | ROC1-CUL1 inh
O=C1/C(=C\c2cccc(F)c2)SC(=S)N1c1cccc(C(F)(F)F)c1 | -1
CN1C(=O)/C(=C/c2ccc3c(c2)OCO3)SC1=Nc1ccc(C(=O)O)cc1 | 12
N#C/C(=C/C(=O)c1ccccc1)c1ccc([N+](=O)[O-])o1 | 85*
Nc1ccc(S(=O)(=O)N2CCc3ccccc32)cc1 | 5
CN(Cc1cnn(C)c1)Cc1cnc(Nc2cccc(Cl)c2)s1 | 4
COc1cccc([C@@H]2Nc3ccc(C(=O)O)cc3[C@@H]3C=CC[C@@H]32)c1OC | -12
CNc1ncc(-c2nc(-c3c(C)ncc4c3CCN(CC3CC3)C4)no2)cn1 | 2
COc1cc(C2C3=C(CC(C)(C)CC3=O)N(c3ncn[nH]3)C(=N)C2C#N)ccc1OCc1ccccc1 (stereo unspecified) | 32*
Cc1cccc2c1OC(=O)C(C(c1ccc(N(C)C)cc1)C1C(=O)Oc3c(C)cccc3C1=O)C2=O (stereo unspecified) | 92*
CCOc1cc(/C=C2\SC(=Nc3cccc(Cl)c3C)NC2=O)cc(Br)c1OC | -1
Cc1cc(C)nc(SCc2nnc(SCC(=O)Nc3ccc(C)c(Cl)c3)n2C)n1 | -6
COc1ccc(CNC(=O)c2nn3c(C(F)(F)F)cc(-c4ccc(Br)cc4)nc3c2Br)cc1 | -7
CCc1cccc(NC(=O)c2snnc2C)c1 | -9
Cc1ccc(N=C2S/C(=C/c3ccccc3OCC(=O)N3CCOCC3)C(=O)N2Cc2ccccc2)cc1 | 2
O=C(O)CCSc1ncnc2ccccc12 | 8
COc1ccc(-c2noc(CN3CCCN(c4ncccn4)CC3)n2)c(OC)c1OC | 6
CCN(CC1CCN(C2CCN(C)CC2)CC1)C(=O)CCC(=O)c1ccccc1 | -3
Cc1ccc(CSCC(=O)N2CCC(Cc3ccccc3)CC2)cc1 | 5
O=C1NC(=S)N(c2ccc(Br)cc2)C(=O)/C1=C/c1ccc(F)cc1 | 0
O=C1NN(c2cccc(Cl)c2)C(=O)/C1=C/c1cccs1 | 12
COc1coc(C(O)C(C)[N+](=O)[O-])cc1=O (stereo unspecified) | 6
CC(C)CCNC(=O)c1ccc(OC2CCN(Cc3ccccn3)CC2)cc1 | -2
NN1C(=O)/C(=C\c2ccc(O)cc2)SC1=S | 7
